{"source": "PubChem BioAssay AID1700", "about": "(The Scripps Research Institute Molecular Screening Center, 2009)", "note": "The campaign covered roughly 290,000 compounds. About 670 (0.23%) were called active. What follows is part of a selection rich in actives, with near analogues and random picks from the rest. Values without a mark were called inactive.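 Rule for the calls: active = inhibition above a per-plate limit of that plate's mean compound inhibition plus 3 SD (cut at about 60% in these data); inactive = the rest.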", "data": [{"assay": "KLF5 expression inhibitors, primary screen, DLD-1 cells, luminescence (AID 1700);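 note: 0% = DMSO wells and 100% = LY294002 at 200 µM; higher means less KLF5 promoter-driven luciferase light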", "conditions": "DLD-1 KLF5 promoter-luciferase reporter, at 5 µM, hits give high values", "values": [{"smiles": "COc1ccc(Nc2cc(Cl)ccc2C(=O)O)cn1", "inhibition": "-11.6%"}, {"smiles": "CC1CCCN(CC(=O)Nc2cc(Cl)ccc2Oc2ccccc2)C1", "note": "(centres undefined)", "inhibition": "-4.36%"}, {"smiles": "Cn1c(=O)c2c(nc(NCCNC(=O)c3ccco3)n2Cc2ccccc2F)n(C)c1=O", "inhibition": "-15%"}, {"smiles": "COc1ccc(S(=O)(=O)n2nc(C)c(S(=O)(=O)N3CCOCC3)c2C)cc1", "inhibition": "-33.4%"}, {"smiles": "O=C(NCc1cc(F)cc(C(F)(F)F)c1)C1CCC(=O)N(C2CCCC2)C1", "note": "(centres undefined)", "inhibition": "11.8%"}, {"smiles": "O=C(CCNC(=O)C1CCN(S(=O)(=O)c2ccccc2)CC1)NC1CC1", "inhibition": "-34.7%"}, {"smiles": "CCOC(=O)c1ccc(NC(=O)Cc2cccs2)cc1", "inhibition": "-60.6%"}, {"smiles": "Cn1nccc1C(=O)NC1CCCc2c1cnn2-c1ccc(F)cc1F", "note": "(centres undefined)", "inhibition": "64.7% (active)"}, {"smiles": "O=c1c2ccccc2nc2n1C1(CCCCC1)Cc1ccccc1-2", "inhibition": "-22.6%"}, {"smiles": "O=C(c1ccc(F)cc1)N1CCCC(C(=O)N2CCCCC2)C1", "note": "(centres undefined)", "inhibition": "-2.28%"}, {"smiles": "COc1ccc(/C=N/NC(=O)c2ccccc2)cc1OS(=O)(=O)c1ccccc1", "inhibition": "-22.4%"}, {"smiles": "Cc1c(NC(=O)CSCc2ccccc2)cccc1C(=O)O", "inhibition": "-44.3%"}, {"smiles": "COc1ccc(S(=O)(=O)N(CC(=O)N/N=C/c2ccc(C(=O)O)cc2)Cc2ccccc2)cc1OC", "inhibition": "5.79%"}, {"smiles": "Cc1ccc(-c2cc(=O)c3ccc(F)cc3[nH]2)cc1", "inhibition": "9.96%"}, {"smiles": "COc1cccc(/C=N/Nc2ccc(Cl)nn2)c1", "inhibition": "-91.5%"}, {"smiles": "CCOc1ccccc1CN1CCN(C2CCC2)CC1CCO", "note": "(centres undefined)", "inhibition": "12%"}, {"smiles": "O=c1[nH]c(NCCO)nnc1Cc1ccc(Cl)cc1", "inhibition": "-8.33%"}, {"smiles": "Nc1ccc(-c2nnc(-c3ccccc3)o2)cc1", "inhibition": "-131%"}, {"smiles": "Cc1cc(Cl)c2oc(C(=O)N(C)C(C)c3ccccn3)c(C)c2c1", "note": "(centres undefined)", "inhibition": "-79%"}, {"smiles": "Cc1ccc(/C=N/NC(=O)c2cc3ccccc3cc2O)o1", "inhibition": "-47.3%"}, {"smiles": "COc1ccc(C(=O)Nc2ccccc2C(=O)N/N=C/c2ccc(O)c(OC)c2)cc1", "inhibition": "99.4% (active)"}, {"smiles": "O=C(O)CC/C(=C\\c1cc2c(cc1Br)OCO2)c1nc2ccccc2s1", "inhibition": "-12.1%"}, {"smiles": "COc1ccccc1N1CCN(C(=O)c2cc(=O)c3cc(C)cc(C)c3o2)CC1", "inhibition": "88.2% (active)"}, {"smiles": "O=C(CCn1nnnc1CN1CCOCC1)N1CCC(c2ccccc2Cl)C1", "note": "(centres undefined)", "inhibition": "-1.39%"}, {"smiles": "Cc1cc(N)n2nc(-c3ccc(C(C)(C)C)cc3)cc2n1", "inhibition": "-77.7%"}, {"smiles": "COc1ccccc1/C=N\\Nc1cc(C)nc(-n2nc(C)cc2C)n1", "inhibition": "-41.2%"}, {"smiles": "CN(c1ccc2nc3ccccc3c(=O)n2n1)C1CCCCC1", "inhibition": "90.6% (active)"}, {"smiles": "Cc1cccc(NC(=O)C2CCN(C(=O)NC3CCCCC3)CC2)c1", "inhibition": "-12.5%"}, {"smiles": "CCCCCCCCn1c2c(c(=N)c3c1CCC3)CCCC2", "inhibition": "72.8% (active)"}, {"smiles": "CCOCCCNc1c(CC)c(C)c(C#N)c2nc3ccccc3n12", "inhibition": "-21.6%"}, {"smiles": "COCC(=O)N=Nc1c(O)[nH]c2ccccc12", "inhibition": "6.53%"}, {"smiles": "Cc1c(CC(=O)NCC(=O)NCC(=O)O)c(=O)oc2cc3oc4c(c3cc12)CCCC4", "inhibition": "-28.3%"}, {"smiles": "COc1ccc(N2CCN(S(=O)(=O)CCNC(=O)C34CC5CC(CC(C5)C3)C4)CC2)cc1", "inhibition": "-7.42%"}, {"smiles": "O=C1CSc2ccc(S(=O)(=O)NCc3ccccc3)cc2N1", "inhibition": "11.2%"}, {"smiles": "Cc1ccc(S(=O)(=O)N2CCN(C(=O)CSc3cc(C)ccc3C)CC2)c(C)c1", "inhibition": "-17.8%"}, {"smiles": "CCCCC[C@H]1CN(C2CCCCC2)C(=O)[C@@H]1CC(=O)NCc1ccc(OC)cc1", "inhibition": "-12.3%"}, {"smiles": "CC(=O)N1CC(=O)N(CC(=O)Nc2ccc(Br)cc2)C1=S", "inhibition": "-0.85%"}, {"smiles": "O=C(NCC1CCCO1)c1cc2c([nH]c3ccccc32)c(-c2ccc(F)cc2)n1", "note": "(centres undefined)", "inhibition": "12.1%"}, {"smiles": "CC1CCN(C(=O)Cn2nnnc2CN2CCOCC2)CC1", "inhibition": "-8.54%"}, {"smiles": "CC(=O)NCC(=O)NC1CCCc2c1cnn2-c1ccccc1F", "note": "(centres undefined)", "inhibition": "-24.6%"}, {"smiles": "N#Cc1ccc(C(=O)Nc2nc(-c3cccs3)c(C(=O)C(F)(F)F)s2)cc1", "inhibition": "16.3%"}, {"smiles": "Cc1cccc(C)c1OCCN1CCOCC1", "inhibition": "-15.7%"}, {"smiles": "CN(NC(=O)c1ccccc1F)c1nc(C(F)(F)F)nc2ccccc12", "inhibition": "68.7% (active)"}, {"smiles": "COc1cccc(-c2cc(C(=O)N3CCN(c4ccccc4OC)CC3)no2)c1", "inhibition": "-15.2%"}, {"smiles": "CCOc1cc(C(=O)N2CCc3cc(OC)c(OC)cc3C2)ccc1OC(F)F", "inhibition": "73.9% (active)"}, {"smiles": "O=C(Nc1nonc1-c1ccc(Cl)cc1)c1ccco1", "inhibition": "-1.44%"}, {"smiles": "Cc1cc(=O)n2nc(N3CCC(C(=O)Nc4c(F)c(F)c(F)c(F)c4F)CC3)sc2n1", "inhibition": "13.4%"}, {"smiles": "COc1ccccc1N1CCN(C(=O)c2cc(=O)c3cc(C)ccc3o2)CC1", "inhibition": "15.1%"}, {"smiles": "C=CCn1c(SCc2ccc(C(=O)NCCO)cc2)nc2ccccc2c1=O", "inhibition": "-13.8%"}, {"smiles": "Cc1ccc(-c2cc(=O)c3ccc(Cl)cc3[nH]2)cc1", "inhibition": "-4.81%"}, {"smiles": "CCOC(=O)C1CCN(C(=O)Cn2nc(C)c3c(C)n(-c4ccccc4)nc3c2=O)CC1", "inhibition": "-39.7%"}, {"smiles": "Cn1cc(CCC(=O)NC2CC2)c2ccccc21", "inhibition": "-37%"}, {"smiles": "O=C1CCC(C(=O)N2CCN(c3ccccc3Cl)CC2)CN1CC1CCCCC1", "note": "(centres undefined)", "inhibition": "-15.8%"}, {"smiles": "CCOc1ccccc1NC(=O)Cn1nnc(C(=O)NCc2cccs2)c1N", "inhibition": "72.7% (active)"}, {"smiles": "CCOc1cc(-c2conc2N)cc(OCC)c1OCC", "inhibition": "5.84%"}, {"smiles": "CCC(C(=O)NCc1cccnc1)n1nc(C)c2sc3ccccc3c2c1=O", "note": "(centres undefined)", "inhibition": "-24.5%"}, {"smiles": "O=c1[nH]cccc1-c1nc2ccccc2n1Cc1ccc(Cl)cc1", "inhibition": "-29.9%"}, {"smiles": "CCCC(C(=O)n1nc(C)cc1C)C(NS(=O)(=O)c1ccc(C)cc1)c1ccccc1", "note": "(centres undefined)", "inhibition": "-5.65%"}, {"smiles": "COc1cc(C(=O)NC2CCN(Cc3ccccc3)CC2)cc(Cl)c1OC(C)C", "inhibition": "0.72%"}]}]}
